Compound activity: PubChem, National Center for Advancing Translational Sciences (NCATS)
Compounds with a hit are over-represented: about 21% of the library has one in this group of screens.
Shiga inhibitor – A qHTS for Small Molecule Inhibitors of Shiga Toxin; Vero cells, Shiga toxin protein synthesis inhibition reporter; inhibition, % at 38.7 µM; hit rate 9.2% among 290,000; in the data active means inhibition mostly above about 28%, no sharp cut-off; inactive means mostly below about 43%; further: 0% is about no effect
NS1 inh – qHTS Assay for Inhibitors of Influenza NS1 Protein Function; hit rate 0.4% among 270,000; Potency, µM (doses to about 46.1 µM), inactives show at the highest dose activity, positive = more growth; AID 2326, 2010; calls by dose curve; further: potency means the concentration at half of the fitted maximal effect; actives are rising curves; nearly all actives have a fitted effect of over 50% in size
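OD600 was taken as the measure of yeast growth restored by compound in an NS1-expressing S. cerevisiae strain. Cells had been washed out of glucose medium and diluted 1:100 into galactose -URA medium, pH 6.0.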
Pf growth 48h – Primary qHTS for delayed death inhibitors of the malarial parasite plastid, 48 hour incubation. P. falciparum luciferase growth in erythrocytes, 48 h. Potency, µM (top dose mostly 28.7 µM), without a hit: at the top dose activity change, negative = inhibition, actives largely listed as inhibitors. hit rate 5.9% among 310,000. AID 504832, 2011; further: potency means the concentration at half of the fitted maximal effect; on the % scale 0 is the no-effect control and ±100 the full control effect
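Cell-based growth assay: transgenic P. falciparum expressing firefly luciferase, cultured in red cells within RPMI 1640 containing 0.5% w/v Albumax, 24 mM bicarbonate and gentamycin. A drop in luciferase activity indicates inhibition.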
Cycloheximide cs – Cycloheximide Counterscreen for Small Molecule Inhibitors of Shiga Toxin. max response, %. hit rate 12% among 300,000. cell reporter, cycloheximide protein synthesis inhibition counterscreen; in the data active means max response mostly above about 13%, no sharp cut-off; inactive means mostly below about 14%; further: read at 38.3 µM for the half of the compounds with a filed dose; 0% is about no effect
Pf growth 96h – Primary qHTS for delayed death inhibitors of the malarial parasite plastid, 96 hour incubation; Potency, µM (highest dose often 28.7 µM), for the others: at the top dose activity change, negative = inhibition, usual class: inhibitors; hit rate 6.9% among 320,000; P. falciparum luciferase reporter growth, 96 h; AID 504834, 2011; further: potency means the concentration at half of the fitted maximal effect; on the % scale 0 is the no-effect control and ±100 the full control effect
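P. falciparum expressing integrated firefly luciferase grown in erythrocytes (2% hematocrit, 0.05% parasitemia final) with compounds for 96 hours at 37 C, 5% CO2. Growth inhibition read as loss of luminescence after adding luciferase detection reagent.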
The depositor's hits bear a star; ? = inconclusive; . = not tested or not shown. Unless noted, the call rests on the fitted dose curve; in most records, active means well fitted inhibition curve with a large enough effect; inconclusive means small, poorly fitted or top-dose-only effect, or another doubt; inactive means no such curve, though single readings can be large or run the other way.

SMILES	Shiga inhibitor	NS1 inh	Pf growth 48h	Cycloheximide cs	Pf growth 96h
CCC(C(=O)N1CCOCC1)n1c2ccccc2c2nc(=O)cc(C)n21 (stereo unspecified)	0.5	-6.2%	-2.1%	-8.3	0.6%
CC(=O)Oc1cc2cccc(OC(C)=O)c(=O)c2c(OC(C)=O)c1OC(C)=O	-11.1	-58.8%	?	-1.6	14.7µM*
Cc1ccc(NC(=O)C2CC(=O)NC(Nc3cccc(C)c3)=N2)cc1 (stereo unspecified)	-21.2	2.5%	15.7%	-2.3	2.08µM*
COc1cc(NC(=O)c2cccc(NC3=NC4CS(=O)(=O)CC4S3)c2)cc(OC)c1OC (stereo unspecified)	-11.6	-3.6%	39.1%	-0.7	43.4%
O=C(C1CCCN(S(=O)(=O)Cc2ccccc2)C1)N1CCC(Cc2ccccc2)CC1 (stereo unspecified)	-12.1	-45.7%	.	-6.1	?
COc1ccccc1/C=C/C1(C(=O)NC2CCCC2)CC(=O)N1c1ccc(C)cc1 (stereo unspecified)	-9.9	2.2%	?	-3.6	-16.5%
CCOC(=O)C1=C(C)NC(C)=C(C(=O)OCC)C1C(=O)OCC(=O)N1CCc2ccccc21	39.1	-5.6%	10.4µM*	-2.9	.
COc1ccc(/C=N/N2C(C)CCCC2C)cc1OC (stereo unspecified)	18.8	6.1%	33.0%	6.1	18.7%
CCOc1cc(/C=C/C(=O)Nc2ccc(C(=O)NCCN(CC)CC)cc2)ccc1OCC(C)C	-2.6	.	2.62µM*	6.4	0.522µM*
COc1cc(/C=C/C(=O)NCCc2ccc(S(N)(=O)=O)cc2)ccc1OCC#N	1.8	2.5%	?	1.2	11.7µM*
COc1ccccc1N1CCN(CC(=O)Nc2cc(C)nn2-c2nc(C)cc(C)n2)CC1	.	-3.9%	.	.	.
CCOC(=O)/C=C1/N(C)c2ccccc2C1(C)C	-8.3	-8.4%	75.9%	-1.4	38.3%
O=C(c1ccc(S(=O)(=O)N2CCC(c3nc4ccccc4[nH]3)CC2)cc1)N1CCOCC1	-6.3	-3.0%	?	1.3	?
CC(=O)c1ccc(NC(=O)c2cnn3ccccc23)cc1	55.3*	-13.1%	.	43.9*	10.4µM*
CC(C)(C)C(=O)Nc1ccc(S(=O)(=O)N2CCC(c3nc4ccccc4[nH]3)CC2)cc1	.	.	13.1µM*	.	8.28µM*
O=C(O)c1cn(Cc2ccccc2)c2ccc(Cl)cc2c1=O	.	.	?	.	-0.2%
Cc1cc(S(=O)(=O)N2CCCc3ccccc32)ccc1-n1cnnn1	0.8	-5.1%	4.3%	-1.5	22.1%
CC(NC(=O)COC(=O)c1ccccc1Nc1ccccc1)c1ccccc1 (stereo unspecified)	-11.6	9.3%	?	-3.8	?
O=C(COc1ccccc1Cl)Nc1ccccc1C(=O)Nc1cccc(C(=O)O)c1	32.8	4.8%	56.1%	40.4*	25.8%
Cc1c(C(=O)O)nc(/C=C\C(=O)O)[nH]c1=O	.	-2.0%	.	.	.
COCCC(=O)N1CCC(Oc2ccc(C(=O)NCc3cccc(C)n3)cc2)CC1	-15.6	9.5%	12.5%	-1.8	51.1%
CC(=O)Nc1ccccc1C(=O)OCc1ccccc1F	61.2	-7.4%	55.9%	28.8*	?
COc1ccc(CCNC(=O)CS(=O)(=O)c2cn(CC(=O)N(C(C)C)C(C)C)c3ccccc23)cc1OC	-5.3	-15.2%	?	2.4	10.4µM*
Cc1cc(C(F)(F)F)nc(CCNCc2c(C(=O)N3CCCC3)nc3ccccn23)n1	27.1	0.4%	-10.6%	-3.3	?
CCCCCCSc1cc(-c2nc3ccc(C)cn3c2NCc2ccccc2)ccc1OC	.	.	4.15µM*	.	10.4µM*
c1nnc(-c2ccc3c(c2)OCO3)o1	20.6	.	7.7%	7.7	19.8%
CCOC(=O)C(=CNc1nc(-c2ccc3ccccc3c2)cs1)C(=O)OCC	38.0*	-3.2%	79.3%	26.8*	74.3%
COc1cc(C(=O)O/N=C2\C=CC(=O)C(C)=C2)cc(OC)c1OC	101.4*	-35.1%	?	71.1*	?
CCOC(=O)C1CCCN(C(=O)c2ccc(NC(=O)CC3SC(N4CCCC4)=NC3=O)cc2)C1 (stereo unspecified)	.	.	10.4µM*	.	?
CCC(Oc1ccc2c(=O)c(-c3ccccc3OC)coc2c1)C(=O)OCc1ccccc1 (stereo unspecified)	9.8	-13.0%	-14.4%	-1.7	?
